Common to all, as to experiment: DAPPL (digital affinity profiling via proximity ligation, sequencing); 10 mM Tris-HCl pH 7.5, 50 mM NaCl, 1 mM DTT, 4% glycerol, room temperature, 30 min; GST-TFs on glutathione beads, 16-mer random dsDNA library, 0.1% formaldehyde crosslink after washing; high values mean tight binding
In one test the target is T1, FEV (Homo sapiens, UniProt Q99581 1-238).
T1 sequence: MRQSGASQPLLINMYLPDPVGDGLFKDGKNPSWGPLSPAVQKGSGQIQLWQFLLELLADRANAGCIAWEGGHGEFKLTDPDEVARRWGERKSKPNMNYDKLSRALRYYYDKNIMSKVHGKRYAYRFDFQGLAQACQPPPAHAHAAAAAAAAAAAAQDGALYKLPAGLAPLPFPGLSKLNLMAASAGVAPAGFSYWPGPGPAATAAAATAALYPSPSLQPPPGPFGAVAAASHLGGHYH
To be noted: protein: recombinant; tags: N-terminal GST; dsDNA, one strand shown. The procedure, abridged: (§1)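 A tag-only sample was pooled with DNA-barcoded human transcription factors that had been expressed in yeast as GST fusions and captured on glutathione beads. The pools were incubated for 30 min at room temperature with 200 nmole of a random double-stranded 16-mer DNA library in Tris/NaCl/DTT/glycerol buffer, then washed, crosslinked with 0.1% formaldehyde, proximity-ligated (BsaI/T4 ligase, 1 h, 37 °C), PCR-amplified and sequenced on an Illumina NextSeq500. Binding signal is each hexamer's read frequency for a factor divided by its frequency for the tag-only sample.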

For a further test, the target named is ETV5 (Homo sapiens, UniProt P41161 1-510). The settings on record: protein: recombinant; tags: N-terminal GST; dsDNA, one strand shown. An outline of the steps:
as §1

The next test has as its target HSF1 (Homo sapiens, UniProt Q00613 1-529). To be noted: protein: recombinant; tags: N-terminal GST; chain copies: 3; dsDNA, one strand shown. The procedure, abridged: as §1
Another test has as its target T2, SPIC (Homo sapiens, UniProt Q8N5J4 1-248).
T2 sequence: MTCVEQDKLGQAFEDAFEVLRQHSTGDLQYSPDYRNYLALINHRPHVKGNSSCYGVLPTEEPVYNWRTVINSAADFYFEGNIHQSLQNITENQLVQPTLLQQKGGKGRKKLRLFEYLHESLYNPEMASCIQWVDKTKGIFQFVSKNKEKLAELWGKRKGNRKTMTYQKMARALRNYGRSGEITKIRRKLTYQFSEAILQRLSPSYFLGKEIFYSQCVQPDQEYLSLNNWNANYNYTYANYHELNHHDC
The settings on record: protein: recombinant; tags: N-terminal GST; dsDNA, one strand shown. The procedure, abridged: as §1

Another test deals with ELF4 (Homo sapiens, UniProt Q99607 1-663). To be noted: protein: recombinant; tags: N-terminal GST; dsDNA, one strand shown. An outline of the steps: as §1
Chain of ELF4 (Q99607 whole entry): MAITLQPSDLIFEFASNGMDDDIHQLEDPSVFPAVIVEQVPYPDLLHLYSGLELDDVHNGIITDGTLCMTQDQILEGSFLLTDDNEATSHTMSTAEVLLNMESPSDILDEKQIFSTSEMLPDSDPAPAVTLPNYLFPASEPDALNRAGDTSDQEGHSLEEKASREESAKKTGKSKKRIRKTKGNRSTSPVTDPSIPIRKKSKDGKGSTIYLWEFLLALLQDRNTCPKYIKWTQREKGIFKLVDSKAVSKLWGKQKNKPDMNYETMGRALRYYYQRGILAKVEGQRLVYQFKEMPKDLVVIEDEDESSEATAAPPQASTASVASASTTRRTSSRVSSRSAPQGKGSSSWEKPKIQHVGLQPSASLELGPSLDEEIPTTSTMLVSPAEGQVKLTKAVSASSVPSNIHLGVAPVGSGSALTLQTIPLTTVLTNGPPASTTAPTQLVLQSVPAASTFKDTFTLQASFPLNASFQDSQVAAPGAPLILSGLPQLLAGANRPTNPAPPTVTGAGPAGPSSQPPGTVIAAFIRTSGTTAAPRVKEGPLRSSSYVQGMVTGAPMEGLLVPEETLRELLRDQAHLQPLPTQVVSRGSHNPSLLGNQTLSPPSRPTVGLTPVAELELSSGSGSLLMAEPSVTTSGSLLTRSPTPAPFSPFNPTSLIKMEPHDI
The target of another test is T3, ELK4 (Homo sapiens, UniProt P28324-2 1-405).
T3 sequence: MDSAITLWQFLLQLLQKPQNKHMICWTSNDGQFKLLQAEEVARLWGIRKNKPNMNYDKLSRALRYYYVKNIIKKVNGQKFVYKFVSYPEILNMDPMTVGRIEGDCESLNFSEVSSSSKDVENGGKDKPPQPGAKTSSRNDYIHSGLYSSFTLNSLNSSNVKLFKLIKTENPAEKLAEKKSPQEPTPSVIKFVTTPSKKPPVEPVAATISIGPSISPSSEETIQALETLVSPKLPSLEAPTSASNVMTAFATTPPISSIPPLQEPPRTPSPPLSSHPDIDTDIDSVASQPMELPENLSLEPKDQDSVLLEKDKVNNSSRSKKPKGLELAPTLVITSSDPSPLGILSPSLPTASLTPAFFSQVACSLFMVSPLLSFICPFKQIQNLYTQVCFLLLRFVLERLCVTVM
The settings on record: protein: recombinant; tags: N-terminal GST; dsDNA, one strand shown. The procedure, abridged: as §1

For another test, the target named is T4, ETV2 (Homo sapiens, UniProt O00321 1-342).
T4 sequence: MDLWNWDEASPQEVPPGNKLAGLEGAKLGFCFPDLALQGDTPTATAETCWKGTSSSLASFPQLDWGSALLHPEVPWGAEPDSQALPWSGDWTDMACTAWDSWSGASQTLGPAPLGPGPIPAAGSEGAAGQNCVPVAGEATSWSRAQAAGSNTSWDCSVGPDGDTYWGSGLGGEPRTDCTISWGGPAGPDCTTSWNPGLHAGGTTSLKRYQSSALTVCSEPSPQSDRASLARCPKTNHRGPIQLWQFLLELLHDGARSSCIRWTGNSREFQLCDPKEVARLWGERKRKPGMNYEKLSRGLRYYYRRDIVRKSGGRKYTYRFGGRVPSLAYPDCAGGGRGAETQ
The settings on record: protein: recombinant; tags: N-terminal GST; dsDNA, one strand shown. An outline of the steps: as §1

The next test deals with T5, ELF3 (Homo sapiens, UniProt P78545 1-371).
T5 sequence: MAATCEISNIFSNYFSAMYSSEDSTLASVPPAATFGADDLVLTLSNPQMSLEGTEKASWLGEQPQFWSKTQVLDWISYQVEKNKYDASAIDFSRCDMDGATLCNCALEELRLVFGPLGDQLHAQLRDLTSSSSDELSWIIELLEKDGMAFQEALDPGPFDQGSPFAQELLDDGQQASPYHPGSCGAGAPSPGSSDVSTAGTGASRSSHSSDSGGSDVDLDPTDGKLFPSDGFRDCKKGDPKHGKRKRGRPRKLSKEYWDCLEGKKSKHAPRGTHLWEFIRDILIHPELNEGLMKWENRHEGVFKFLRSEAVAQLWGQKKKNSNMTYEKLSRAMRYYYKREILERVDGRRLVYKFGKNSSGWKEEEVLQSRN
To be noted: protein: recombinant; tags: N-terminal GST; dsDNA, one strand shown. An outline of the steps:
as §1

The target of the next test is CRX (Homo sapiens, UniProt O43186 1-299). The settings on record: protein: recombinant; tags: N-terminal GST; dsDNA, one strand shown. The procedure, abridged: as §1
Chain of CRX (O43186 whole entry): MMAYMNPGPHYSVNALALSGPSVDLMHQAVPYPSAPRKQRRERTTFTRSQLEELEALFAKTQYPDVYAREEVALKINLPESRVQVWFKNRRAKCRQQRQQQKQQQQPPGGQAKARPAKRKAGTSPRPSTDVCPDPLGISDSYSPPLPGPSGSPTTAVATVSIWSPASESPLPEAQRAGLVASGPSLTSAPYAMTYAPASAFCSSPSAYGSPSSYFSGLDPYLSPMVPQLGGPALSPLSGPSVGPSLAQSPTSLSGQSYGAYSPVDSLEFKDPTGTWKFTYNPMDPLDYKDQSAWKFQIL
Another test has as its target ETV1 (Homo sapiens, UniProt P50549 1-477). The settings on record: protein: recombinant; tags: N-terminal GST; dsDNA, one strand shown. The procedure, abridged:
as §1

A further test concerns the target T6, ERF (Homo sapiens, UniProt P50548 1-548).
T6 sequence: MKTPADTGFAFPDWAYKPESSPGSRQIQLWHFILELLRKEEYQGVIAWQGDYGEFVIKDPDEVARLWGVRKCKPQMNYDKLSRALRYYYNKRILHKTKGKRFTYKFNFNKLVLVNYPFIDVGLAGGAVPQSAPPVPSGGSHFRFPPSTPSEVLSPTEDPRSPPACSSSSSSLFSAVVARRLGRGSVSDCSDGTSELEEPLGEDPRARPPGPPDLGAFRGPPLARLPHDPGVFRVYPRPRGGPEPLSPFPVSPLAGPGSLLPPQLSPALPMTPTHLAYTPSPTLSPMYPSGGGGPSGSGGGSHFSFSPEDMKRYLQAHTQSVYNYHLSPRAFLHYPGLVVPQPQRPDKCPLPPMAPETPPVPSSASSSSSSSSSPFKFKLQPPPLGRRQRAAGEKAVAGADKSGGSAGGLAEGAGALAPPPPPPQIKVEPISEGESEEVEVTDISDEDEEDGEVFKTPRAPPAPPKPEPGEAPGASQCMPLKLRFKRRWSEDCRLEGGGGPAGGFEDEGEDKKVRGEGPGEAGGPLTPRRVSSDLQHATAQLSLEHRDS
The settings on record: protein: recombinant; tags: N-terminal GST; dsDNA, one strand shown. The procedure, abridged:
as §1

For another test, the target named is T7, ETV3L (Homo sapiens, UniProt Q6ZN32 1-361).
T7 sequence: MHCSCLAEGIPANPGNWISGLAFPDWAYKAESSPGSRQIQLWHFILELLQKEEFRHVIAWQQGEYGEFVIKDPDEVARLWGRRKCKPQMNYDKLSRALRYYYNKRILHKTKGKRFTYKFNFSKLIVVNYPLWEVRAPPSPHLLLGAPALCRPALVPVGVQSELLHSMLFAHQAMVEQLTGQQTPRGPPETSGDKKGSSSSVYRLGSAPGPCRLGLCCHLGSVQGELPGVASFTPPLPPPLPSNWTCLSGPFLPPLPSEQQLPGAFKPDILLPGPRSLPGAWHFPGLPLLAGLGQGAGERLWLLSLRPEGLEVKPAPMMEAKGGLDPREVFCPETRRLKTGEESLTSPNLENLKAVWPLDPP
The settings on record: protein: recombinant; tags: N-terminal GST; dsDNA, one strand shown. The procedure, abridged:
as §1

Another test concerns the target T8, ETS2 (Homo sapiens, UniProt P15036 1-469).
T8 sequence: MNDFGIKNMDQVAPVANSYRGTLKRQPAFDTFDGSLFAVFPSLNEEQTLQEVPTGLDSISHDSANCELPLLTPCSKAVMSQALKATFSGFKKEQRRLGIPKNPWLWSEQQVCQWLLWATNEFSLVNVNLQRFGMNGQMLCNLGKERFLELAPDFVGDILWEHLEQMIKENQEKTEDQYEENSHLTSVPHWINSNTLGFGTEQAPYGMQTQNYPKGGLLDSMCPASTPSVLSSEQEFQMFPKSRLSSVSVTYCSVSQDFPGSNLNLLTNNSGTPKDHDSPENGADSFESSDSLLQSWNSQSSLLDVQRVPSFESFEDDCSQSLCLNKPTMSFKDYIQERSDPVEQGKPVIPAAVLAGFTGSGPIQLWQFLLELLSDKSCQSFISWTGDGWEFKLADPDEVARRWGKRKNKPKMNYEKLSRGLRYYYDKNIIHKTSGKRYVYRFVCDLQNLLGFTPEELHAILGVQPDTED
To be noted: protein: recombinant; tags: N-terminal GST; dsDNA, one strand shown. The procedure, abridged:
as §1

The next test deals with T9, SPDEF (Homo sapiens, UniProt O95238 1-335).
T9 sequence: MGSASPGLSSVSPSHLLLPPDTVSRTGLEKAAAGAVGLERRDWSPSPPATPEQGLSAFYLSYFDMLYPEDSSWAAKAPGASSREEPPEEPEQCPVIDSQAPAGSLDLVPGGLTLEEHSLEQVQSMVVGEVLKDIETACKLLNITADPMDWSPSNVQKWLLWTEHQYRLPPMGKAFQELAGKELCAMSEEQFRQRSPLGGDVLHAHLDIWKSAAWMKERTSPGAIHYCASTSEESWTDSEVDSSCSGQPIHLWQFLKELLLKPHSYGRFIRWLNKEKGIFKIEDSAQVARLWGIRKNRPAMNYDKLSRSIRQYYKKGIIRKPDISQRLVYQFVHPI
To be noted: protein: recombinant; tags: N-terminal GST; dsDNA, one strand shown. The procedure, abridged: as §1

The target in the next test is T10, ETV7 (Homo sapiens, UniProt Q9Y603 1-341).
T10 sequence: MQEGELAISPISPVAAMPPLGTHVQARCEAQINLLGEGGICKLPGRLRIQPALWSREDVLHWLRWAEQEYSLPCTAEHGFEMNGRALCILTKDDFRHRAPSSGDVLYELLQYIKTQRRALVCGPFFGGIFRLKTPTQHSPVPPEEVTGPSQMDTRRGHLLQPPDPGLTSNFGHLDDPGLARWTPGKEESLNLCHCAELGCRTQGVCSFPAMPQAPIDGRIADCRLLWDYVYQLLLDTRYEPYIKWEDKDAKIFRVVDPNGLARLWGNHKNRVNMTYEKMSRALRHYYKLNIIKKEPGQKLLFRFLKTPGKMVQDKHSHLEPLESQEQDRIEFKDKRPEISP
To be noted: protein: recombinant; tags: N-terminal GST; dsDNA, one strand shown. The procedure, abridged:
as §1

The target of a further test is T11, ELF5 (Homo sapiens, UniProt Q9UKW6-2 1-255).
T11 sequence: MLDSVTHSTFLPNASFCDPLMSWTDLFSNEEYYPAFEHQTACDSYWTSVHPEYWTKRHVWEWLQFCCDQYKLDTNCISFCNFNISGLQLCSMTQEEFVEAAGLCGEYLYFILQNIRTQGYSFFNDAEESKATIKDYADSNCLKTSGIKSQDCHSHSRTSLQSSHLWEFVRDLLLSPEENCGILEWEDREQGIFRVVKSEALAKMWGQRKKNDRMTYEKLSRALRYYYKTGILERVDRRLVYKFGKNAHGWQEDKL
The settings on record: protein: recombinant; tags: N-terminal GST; dsDNA, one strand shown. An outline of the steps:
as §1

Another test deals with T12, ETV3 (Homo sapiens, UniProt P41162-2 1-143).
T12 sequence: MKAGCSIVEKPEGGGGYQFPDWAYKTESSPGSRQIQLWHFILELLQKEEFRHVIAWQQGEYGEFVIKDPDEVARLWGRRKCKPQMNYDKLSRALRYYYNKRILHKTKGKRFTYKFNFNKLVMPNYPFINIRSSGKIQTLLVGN
To be noted: protein: recombinant; tags: N-terminal GST; dsDNA, one strand shown. The procedure, abridged: as §1

The next test concerns the target ETV6 (Homo sapiens, UniProt P41212 1-452). To be noted: protein: recombinant; tags: N-terminal GST; dsDNA, one strand shown. The procedure, abridged: as §1

Chain of ETV1 (P50549 whole entry): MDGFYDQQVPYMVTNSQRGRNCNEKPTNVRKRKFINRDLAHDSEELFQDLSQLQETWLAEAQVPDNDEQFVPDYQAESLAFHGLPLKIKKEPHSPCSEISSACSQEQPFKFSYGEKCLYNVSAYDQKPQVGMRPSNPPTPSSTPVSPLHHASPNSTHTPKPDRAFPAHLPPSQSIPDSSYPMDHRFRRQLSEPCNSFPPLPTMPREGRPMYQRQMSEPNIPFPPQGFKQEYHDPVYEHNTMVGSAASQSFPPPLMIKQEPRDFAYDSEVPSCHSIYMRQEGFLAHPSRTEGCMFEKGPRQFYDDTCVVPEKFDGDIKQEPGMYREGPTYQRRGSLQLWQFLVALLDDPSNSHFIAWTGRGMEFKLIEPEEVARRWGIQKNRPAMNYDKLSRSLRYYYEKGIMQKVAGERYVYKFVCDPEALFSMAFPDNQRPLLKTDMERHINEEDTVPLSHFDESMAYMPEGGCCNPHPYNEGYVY
Chain of HSF1 (Q00613 whole entry): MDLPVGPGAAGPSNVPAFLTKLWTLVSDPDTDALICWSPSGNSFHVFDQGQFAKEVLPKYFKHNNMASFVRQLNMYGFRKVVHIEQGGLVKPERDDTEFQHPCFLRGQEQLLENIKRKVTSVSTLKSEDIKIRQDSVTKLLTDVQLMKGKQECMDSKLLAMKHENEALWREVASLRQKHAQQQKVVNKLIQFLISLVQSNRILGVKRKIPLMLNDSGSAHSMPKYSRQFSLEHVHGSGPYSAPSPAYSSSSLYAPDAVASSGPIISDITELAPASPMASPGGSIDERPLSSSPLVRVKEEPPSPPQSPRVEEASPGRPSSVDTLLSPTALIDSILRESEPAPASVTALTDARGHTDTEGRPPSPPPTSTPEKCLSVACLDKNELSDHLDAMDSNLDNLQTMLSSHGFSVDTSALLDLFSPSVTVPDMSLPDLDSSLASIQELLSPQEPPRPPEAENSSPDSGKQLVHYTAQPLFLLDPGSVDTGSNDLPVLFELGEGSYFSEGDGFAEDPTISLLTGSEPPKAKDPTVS
Chain of ETV6 (P41212 whole entry): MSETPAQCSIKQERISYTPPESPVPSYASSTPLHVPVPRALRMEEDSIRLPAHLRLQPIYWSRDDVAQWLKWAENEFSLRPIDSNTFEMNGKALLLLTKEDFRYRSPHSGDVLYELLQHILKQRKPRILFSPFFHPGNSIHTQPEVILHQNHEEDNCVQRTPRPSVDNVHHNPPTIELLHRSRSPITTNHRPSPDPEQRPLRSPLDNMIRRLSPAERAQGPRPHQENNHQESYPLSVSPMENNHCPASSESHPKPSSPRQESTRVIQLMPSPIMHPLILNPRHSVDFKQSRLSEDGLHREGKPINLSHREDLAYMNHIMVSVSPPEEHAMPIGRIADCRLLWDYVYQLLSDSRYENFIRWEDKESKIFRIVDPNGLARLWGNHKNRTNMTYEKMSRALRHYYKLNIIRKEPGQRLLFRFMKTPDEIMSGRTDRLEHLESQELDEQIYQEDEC
Chain of ETV5 (P41161 whole entry): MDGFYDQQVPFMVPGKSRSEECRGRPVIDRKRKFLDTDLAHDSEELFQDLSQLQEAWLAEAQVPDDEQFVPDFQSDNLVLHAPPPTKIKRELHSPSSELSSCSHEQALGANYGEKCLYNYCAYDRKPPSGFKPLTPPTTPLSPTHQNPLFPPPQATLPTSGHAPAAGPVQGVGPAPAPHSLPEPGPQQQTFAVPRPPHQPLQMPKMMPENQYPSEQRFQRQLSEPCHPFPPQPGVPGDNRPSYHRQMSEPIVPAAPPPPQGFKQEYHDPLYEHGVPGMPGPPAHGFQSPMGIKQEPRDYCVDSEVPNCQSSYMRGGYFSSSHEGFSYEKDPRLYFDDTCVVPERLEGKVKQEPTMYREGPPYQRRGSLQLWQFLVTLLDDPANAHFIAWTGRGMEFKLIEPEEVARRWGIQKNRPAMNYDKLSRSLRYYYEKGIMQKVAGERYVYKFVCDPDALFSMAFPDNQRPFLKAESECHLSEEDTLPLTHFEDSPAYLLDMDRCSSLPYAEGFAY

As for TCTTCT, the binding signal with FEV is 1.16 fold enrichment (6-mer frequency, TF over GST control); with ETV5, 1.14 fold enrichment (6-mer frequency, TF over GST control); with HSF1 it was 2.17 fold enrichment (6-mer frequency, TF over GST control); with SPIC, 1.31 fold enrichment (6-mer frequency, TF over GST control); with ELF4, 1.16 fold enrichment (6-mer frequency, TF over GST control); in the test with ELK4 it was 1.26 fold enrichment (6-mer frequency, TF over GST control). Also, the binding signal with ETV2 is 1.22 fold enrichment (6-mer frequency, TF over GST control); in the test with ELF3 it was 1.31 fold enrichment (6-mer frequency, TF over GST control); with CRX, 1.59 fold enrichment (6-mer frequency, TF over GST control); in the test with ETV1, 1.25 fold enrichment (6-mer frequency, TF over GST control); with ERF, 1.24 fold enrichment (6-mer frequency, TF over GST control); in the test with ETV3L, 1.29 fold enrichment (6-mer frequency, TF over GST control). In addition, the binding signal with ETS2 is 1.23 fold enrichment (6-mer frequency, TF over GST control); in the test with SPDEF it was 1.16 fold enrichment (6-mer frequency, TF over GST control); with ETV7, 1.06 fold enrichment (6-mer frequency, TF over GST control); in the test with ELF5, 1.19 fold enrichment (6-mer frequency, TF over GST control); with ETV3, 1.25 fold enrichment (6-mer frequency, TF over GST control); with ETV6 it was 1.29 fold enrichment (6-mer frequency, TF over GST control).

Values taken from article PMC7862700, “An all-to-all approach to the identification of sequence-specific readers for epigenetic DNA modifications on cytosine”.
